In PubChem BioAssay AID1159580 (chemical genetic matrix, 2015):
In all, about 5,500 compounds went through this assay and about 2,000 (36%) were called active. About 18% were inconclusive and are not listed. No stated cut-off is given here; in the data, active means normalized growth mostly below about 0.91 (no sharp cut-off); inconclusive means no clear call, values can overlap the other calls; inactive means mostly above about 0.92. Some of the results follow.

Experiment: chemical genetic growth profiling, strain panel (AID 1159580);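 further: tested at 20 µM; growth read once vehicle control cultures reached saturation at 30 °C; 1 = growth at the plate median or of vehicle wells; lower values mean less growth of the strain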
Conditions: S. cerevisiae deletion strains, growth OD

Measured: normalized growth

CC(=O)OCC(=O)[C@@]1(O)CCC2C3CC[C@@H]4C[C@H](O)CC[C@]4(C)C3C(=O)C[C@@]21C (some centres not stated)
inactive: locus YAL021C, strain ccr4, hits give low values 1.02 | locus YAL026C, strain drs2, hits give low values 1.01 | locus YAL030W, strain snc1, hits give low values 1.02 | locus YBL061C, strain skt5, hits give low values 1.03 | locus YBR009C, strain hhf1, hits give low values 1.03 | locus YBR023C, strain chs3, hits give low values 1.02 | locus YBR171W, strain sec66, hits give low values 1.03 | locus YBR231C, strain swc5, hits give low values 1.02 | locus YBR279W, strain paf1, hits give low values 1.03 | locus YCL011C, strain gbp2, hits give low values 1.04 | locus YCL016C, strain dcc1, hits give low values 1.04 | locus YCL061C, strain MRC1, hits give low values 1.03 | locus YCL069W, strain vba3, hits give low values 1.01 | locus YCR088W, strain abp1, hits give low values 1.01 | locus YDL005C, strain med2, hits give low values 1.02 | locus YDL040C, strain nat1, hits give low values 1.02 | locus YDR001C, strain nth1, hits give low values 1.01 | locus YDR069C, strain doa4, hits give low values 1.02 | locus YDR137W, strain rgp1, hits give low values 1.06 | locus YDR159W, strain sac3, hits give low values 1.01 | locus YDR195W, strain ref2 0.988 | locus YDR297W, strain sur2, hits give low values 1.01 | locus YDR334W, strain swr1, hits give low values 1.01 | locus YDR335W, strain msn5, hits give low values 1.01 | locus YDR392W, strain spt3, hits give low values 0.983 | locus YEL003W, strain gim4, hits give low values 1.01 | locus YEL037C, strain rad23, hits give low values 1 | locus YEL061C, strain CIN8 (second series), hits give low values 1.01 | locus YER015W, strain faa2, hits give low values 1.01 | locus YER016W, strain bim1, hits give low values 1.02 | locus YER111C, strain swi4, hits give low values 1.02 | locus YER155C, strain BEM2 (second series), hits give low values 1.03 | locus YFR010W, strain ubp6, hits give low values 1.01 | locus YGL167C, strain pmr1, hits give low values 1.01 | locus YGL173C, strain kem1, hits give low values 1.03 | locus YGL227W, strain vid30, hits give low values 1.02 | locus YGL240W, strain doc1, hits give low values 1.03 | locus YGL253W, strain hxk2, hits give low values 1.01 | locus YHR013C, strain ard1, hits give low values 1.03 | locus YHR027C, strain rpn1, hits give low values 1.01 | locus YHR142W, strain chs7, hits give low values 1.02 | locus YJL092W, strain hpr5, hits give low values 1.01 | locus YJL095W, strain BCK1 (second series), hits give low values 1.02 | locus YJL115W, strain asf1, hits give low values 1.02 | locus YJL129C, strain trk1, hits give low values 1.05 | locus YJL154C, strain vps35, hits give low values 1.01 | locus YJL164C, strain tpk1, hits give low values 1.03 | locus YJL166W, strain qcr8, hits give low values 1.03 | locus YJL187C, strain SWE1, hits give low values 1.02 | locus YKL160W, strain elf1, hits give low values 1.03 | locus YKR026C, strain gcn3, hits give low values 1.01 | locus YKR091W, strain srl3, hits give low values 1.02 | locus YLL001W, strain dnm1, hits give low values 1.03 | locus YLL026W, hits give low values 1.02 | locus YLL041C, strain sdh2, hits give low values 1.01 | locus YLR027C, strain aat2, hits give low values 1.02 | locus YLR221C, strain rsa3, hits give low values 1.05 | locus YLR258W, strain gsy2, hits give low values 1.02 | locus YLR262C, strain YPT6 (second series), hits give low values 1.04 | locus YLR320W, strain mms22, hits give low values 1.07 | locus YLR342W, strain FKS1, hits give low values 1.01 | locus YLR357W, strain rsc2, hits give low values 1.03 | locus YLR370C, strain arc18, hits give low values 1.02 | locus YLR384C, strain iki3, hits give low values 1.02 | locus YML120C, strain ndi1, hits give low values 1.01 | locus YMR058W, strain fet3, hits give low values 1.01 | locus YMR125W, strain sto1, hits give low values 1.02 | locus YMR129W, hits give low values 1.01 | locus YMR205C, strain PFK2, hits give low values 1.03 | locus YMR231W, strain pep5, hits give low values 1.01 | locus YNL071W, strain lat1, hits give low values 1.02 | locus YNL209W, strain ssb2, hits give low values 1.02 | locus YNL248C, strain rpa49, hits give low values 1.01 | locus YNL322C, strain KRE1 (second series), hits give low values 1.03 | locus YNR049C, strain mso1, hits give low values 1.01 | locus YOR001W, strain rrp6, hits give low values 1.01 | locus YOR070C, strain gyp1, hits give low values 1.02 | locus YOR080W, strain dia2, hits give low values 1.02 | locus YOR083W, strain WHI5, hits give low values 1.04 | locus YOR106W, strain vam3, hits give low values 1.02 | locus YOR265W, strain rbl2, hits give low values 1.02 | locus YOR270C, strain vph1, hits give low values 1.03 | locus YOR290C, strain snf2, hits give low values 1 | locus YPL051W, strain arl3, hits give low values 1.02 | locus YPL078C, strain atp4, hits give low values 1.02 | locus YPL106C, strain sse1, hits give low values 1.07 | locus YPL240C, strain hsp82, hits give low values 1.02
